Assay results from ChEMBL document CHEMBL3988442, “University of Dundee, Small-Polar-MMV Screening Library” (2021).
About 13,000 (27%) of roughly 48,000 compounds showed an effect of 50% or more. This is one part of the list.

Each compound was assayed on Wolbachia pipientis (assay: Anti-Wolbachia Cell-Based Screen). Conditions: 5 µM.
Assay type: functional
Set-up: scale not given: in the data most compounds retested in dose-response had high values

Row | SMILES | Percent Effect [%]
1 | C[C@@H]1CN(c2nc(N)nc3c2CCC3)C[C@]1(C)O | -4.313
2 | COc1ccc(C)cc1CC(=O)NS(=O)(=O)c1ccc(C(N)=O)cc1 | 115.9
3 | COCCNC(=O)c1ccc(NCc2csc(C)n2)cc1Cl | 103.1
4 | CC(=O)NCCC1CCCCN1S(=O)(=O)c1cccc(C#N)c1 (stereo not given) | -10.91
5 | COc1cc(F)ccc1NC(=O)NC(C)C(=O)NC(C)(C)C (stereo not given) | -5.015
6 | CS(=O)(=O)N1CC[C@]2(C[C@@H](OCC3CCC3)CO2)C1 | 0.0763
7 | Fc1cccc(N2CCCC3(CN(Cc4ccccn4)CCO3)C2)c1.O=C(O)C(F)(F)F.O=C(O)C(F)(F)F.O=C(O)C(F)(F)F (stereo not given) | -3.088
8 | CN1CCN(CC[C@@H]2CC[C@H](O)[C@@H](C(=O)Nc3ccccc3)O2)CC1 | -5.857
9 | O=C1C(NCc2nnc3n2CCCC3)CCN1c1ccccc1 (stereo not given) | 4.078
10 | CN(C)C(=O)c1ccc(OC2CCOCC2)cc1 | 14.67
11 | CC(C)N(C)C(=O)CN1CCCC(c2ccc(C(=O)O)cc2)C1 (stereo not given) | 0.2821
12 | Cc1nn(C)c(C)c1OCC(=O)NCC(O)Cc1ccccc1 (stereo not given) | -7.018
13 | Cc1cc(N2CCC(C(=O)N(C)C)CC2)nc(-c2ccncc2)n1 | 121.6
14 | COc1ccccc1NC(=O)NC(C)c1nc[nH]n1 (stereo not given) | -1.106
15 | CN1CCOC(CNCc2cccc(OC(F)(F)F)c2)C1 (stereo not given) | 76.13
16 | Cc1c(-c2c(-c3ccccc3)ncn2[C@@H](C(=O)O)[C@H](C)O)cnn1C | -13.76
17 | COc1cccc(-c2ncc3c(n2)N(C)CCN(CCN(C)C)C3=O)c1 | 82.33
18 | Cc1nc(O)cc(C2CCN(Cc3ccc(F)c(F)c3)C2)n1.O=C(O)CC(O)(CC(=O)O)C(=O)O (stereo not given) | 92.59
19 | Cc1nnc(N2C[C@@H](OCC3CCCC3)[C@H]3OCCC[C@H]32)s1.O=C(O)C(F)(F)F | -7.489
20 | COc1ccc(C(=O)NCC(c2cccn2C)N2CCCC2)cc1OC (stereo not given) | 118.2
21 | Cc1cccc(Oc2ccccc2CNC(=O)C2CCC(=O)NC2)c1 (stereo not given) | 96.69
22 | CC(C)(C)Cc1nnc(NCc2cccc(C#N)c2)o1 | -57.27
23 | CCN(C)Cc1cccc(CNC(=O)CSCc2ccccn2)c1 | 99.73
24 | O=C(Cn1nc(-c2ccc(F)cc2)oc1=O)NCC1CCCO1 (stereo not given) | -3.643

Row | SMILES | Percent Effect [%]
25 | CSc1ccc(C(=O)C2CCCN(C(=O)CCn3cnnn3)C2)cc1 (stereo not given) | 95.72
26 | Cn1cc(CN2CCC[C@]3(C(=O)O)CN(c4ncccn4)C[C@@H]3C2)cn1.O=C(O)C(F)(F)F | 8.279
27 | Cc1ccc2occ(CN3CCN(c4ncccn4)CC3)c(=O)c2c1 | -23.78
28 | CCN(CC)C(=O)CC[C@@H]1CNC(=O)[C@@H]2C[C@H](NC(=O)C3CC3)CN12 | -0.8785
29 | COc1ccc(CN(Cc2cncn2C)CC2CCCO2)cc1OC.O=C(O)CC(O)(CC(=O)O)C(=O)O (stereo not given) | -10.71
30 | Cc1ccc(-n2nnc(C(=O)NCCS(N)(=O)=O)c2C2CC2)cc1 | 2.856
31 | COCC(=O)N1Cc2nccn2CC(Cn2ncccc2=O)C1 (stereo not given) | 110.2
32 | COC(=O)c1ccoc1CN(C)Cc1ccccc1 | 118.1
33 | COc1cc2nc(C)n(CC(=O)NCCCN(C)C)c(=O)c2cc1OC | 20.74
34 | CO[C@H]1CN(C(=O)c2ccc(C)o2)[C@@H]2CCCO[C@H]12 | 2.722
35 | CC(C)[C@@H]1CN(S(=O)(=O)c2cccc(C(=O)O)c2)C[C@H]1N(C)C | 0.7097
36 | Cn1c(C(F)(F)F)nn(CCNC(=O)c2nc3ccccc3s2)c1=O | -27.26
37 | COc1ccc(-c2nc(CSC3CCCCNC3=O)co2)cc1 (stereo not given) | -25.49
38 | CN1CCCn2c(nc(CNC(=O)c3ccsc3)cc2=O)C1.O=C(O)C(F)(F)F | -36.6
39 | CCN(CC)Cc1ccc(C(=O)NC2CCc3cc(Cl)ccc32)o1 (stereo not given) | 1.872
40 | CCCc1cc(C(=O)N2CC(c3ccncc3)C2)ccn1 | -34.73
41 | COCC1N(S(=O)(=O)c2cn(C)cn2)[C@H]2CC[C@]1(O)CC2 (stereo not given in full) | 116.2
42 | CNc1ccnc(NCCSc2nccn2C)n1 | 3.348
43 | COc1ncccc1CN1CCN(c2noc(C(C)C)n2)CC1 | -8.091
44 | CNC(=O)CN1CC[C@H]2CN(C(=O)c3ccc(C)cc3)C[C@H]2C1.O=C(O)C(F)(F)F | 117
45 | CC(O)CN1CCC(CNCc2ccccc2Br)CC1 (stereo not given) | -8.503
46 | COCC(O)CN1CCC(=O)N(CC2CC2)Cc2ccccc21 (stereo not given) | 108.3
47 | CCn1ccnc1CN1CCN(CCC(=O)NC(C)(C)C)CC1C (stereo not given) | -7.568
48 | Cl.NCC(=O)N1CCC(c2ccnc(Nc3cc(C(F)(F)F)ccn3)n2)C1 (stereo not given) | 119.4

Row | SMILES | Percent Effect [%]
49 | CCc1nc(CN2CCCN(C(=O)c3ccco3)CC2)cs1 | 109.2
50 | CCOC1CC2(CCN(Cc3cccn3C)CC2)C1.O=C(O)C(F)(F)F | 0.1287
51 | CCC(=O)N1CCC2(C=C(C(=O)N(C)C)c3ccccc32)CC1 | 99.74
52 | Cc1cc(CNC(=O)C2CCCN2C(=O)OC(C)(C)C)no1 (stereo not given) | -19.91
53 | CCc1nc(C)c(-c2nccn2CC2CCN(C3CCCC3)CC2)[nH]1 | -19.3
54 | CC(C)c1nc(C(=O)N2CCCC(N)CC2)cs1 (stereo not given) | -4.509
55 | COc1cc(F)c(CN2CCN(CC(C)C)C(=O)C2C)cc1OC (stereo not given) | 4.949
56 | O=C1CN(Cc2nnc(-c3ccc(Br)cc3)o2)CCN1 | -13.92
57 | CCc1noc(CN(C)C(=O)COc2cc(Cl)cc(Cl)c2)n1 | -5.267
58 | CCCc1nccn1-c1cccc(C(C)O)c1 (stereo not given) | 0.8056
59 | CCOC1CCCN(C(=O)c2[nH]nc(C)c2Br)C1 (stereo not given) | 6.367
60 | COc1ncnc(N)c1CNCc1ccccc1-n1cccn1 | 108.1
61 | C[C@@H]1CN(C2CCN(c3ccccc3F)CC2)CC[C@]1(C)O | -26.42
62 | CNC(=O)CSc1cnn(CC(=O)Nc2cccc(Cl)c2C)c(=O)c1Cl | -42.51
63 | Cc1cc(C(=O)N2CCC(c3nccn3Cc3ccccn3)CC2)no1 | -9.373
64 | Cn1cc(-c2csc(N3CCN(c4nccs4)CC3)n2)cn1 | -4.686
65 | CN(C)c1cccc(C(=O)Nc2cnn(Cc3ccccn3)c2)c1 | -6.173
66 | Cc1nccc([C@H]2C[C@@H]3CCN(S(=O)(=O)C4CC4)C[C@H]3O2)n1 | 101.1
67 | CC(=O)N(Cc1ncc(C)o1)C1CCN(Cc2ccncc2Cl)C1 (stereo not given) | -1.852
68 | COCc1noc(CCNc2ncnc3c2CCNCC3)n1 | 1.85
69 | CCC[C@H]1CN(S(=O)(=O)c2cc(C)ccc2F)C[C@@H]1N | -6.271
70 | CC(C)C1CN(C(=O)c2cc(C3CC3)n[nH]2)CCC(=O)N1CC1CC1 (stereo not given) | 29.09
71 | Cn1cnnc1S(=O)(=O)Cc1cc(Cl)c2c(c1)OCO2 | -6.914
72 | CCC[C@H]1CN(C2CCOCC2)C[C@@H]1NC(=O)CCc1cnccn1 | -6.675

Row | SMILES | Percent Effect [%]
73 | CC1=C(CCN2CCCC(O)C2)C(C)(C)CCC1 (stereo not given) | -3.829
74 | CS(=O)(=O)NC1CCN(C(=O)c2cc3ccccc3s2)C1 (stereo not given) | -26.49
75 | Cn1cccc1C(O)CNC(=O)COc1ccc(Cl)cc1Cl (stereo not given) | 19.06
76 | CCCN1CCCn2c(nc(CNC(=O)c3nccn3C)cc2=O)C1.O=C(O)C(F)(F)F | -4.018
77 | Cc1ccc(CCN2C(=O)CC[C@H]3CN(Cc4cnn(C)c4)CC[C@H]32)o1 | 42.08
78 | Cc1cc(F)c(S(=O)(=O)N(C)CCn2cccn2)cc1F | -6.407
79 | Cc1nnsc1C(=O)N1CCN(C(=O)C2CCC2)[C@@H]2CS(=O)(=O)C[C@@H]21 | 2.369
80 | COC(=O)c1cccc(C(=O)N(C)Cc2ccsc2)c1 | 77.93
81 | N#Cc1cc(C(F)(F)F)ccc1NCC1CCS(=O)(=O)CC1 | -17.13
82 | COc1nn(C)cc1C(=O)N1CCC(c2nnc(C(C)C)o2)CC1 | 80.59
83 | Cc1cnc2n(c1=O)C(CC(=O)NCc1ccco1)CS2 (stereo not given) | 71.35
84 | COCC(=O)N1CCC2(CC1)COC(COCc1ccccn1)C2.O=C(O)C(F)(F)F (stereo not given) | -3.538
85 | CNC(=O)[C@H]1C[C@@H]2CN(Cc3ccccc3)C[C@H]1O2.O=C(O)C(F)(F)F | 106.1
86 | CCc1nc(C2CCCN2CC(=O)Nc2nnc(C)s2)no1 (stereo not given) | 78.74
87 | CCOC(=O)N1CCC(N2Cc3ncccc3C2=O)CC1 | -7.226
88 | CCN1CCN(S(=O)(=O)N2CCCCCC2)[C@H]2CS(=O)(=O)C[C@H]21 | 2.124
89 | O=C(NCCNc1ccc(C(F)(F)F)cn1)c1cc(Cl)ccc1F | 114.8
90 | c1cnc(-c2nc(CN3CCOC(Cn4cncn4)C3)cs2)nc1 (stereo not given) | 0
91 | O=C(O)C(F)(F)F.O=S(=O)(c1ccc(F)cc1)N1CC[C@H]2[C@H]1CCN2c1ncccn1 | 5.126
92 | Cc1nn2cccnc2c1C(=O)NCc1ccccc1OC1CCC1 | -16.31
93 | CN(Cc1ccc(-n2cccn2)cc1)Cc1ncc[nH]1 | -13.82
94 | CN(CCn1cccn1)c1cc(C(F)(F)F)nc(-c2cccnc2)n1 | -9
95 | CSCCC(=O)N1CCCC(c2nccn2Cc2ccncc2)C1 (stereo not given) | -15.94
